Compound activity deposited in PubChem BioAssay by National Center for Advancing Translational Sciences (NCATS).
LT uptake inh = inhibitors of anthrax lethal toxin internalization; Potency, µM (titrated, usually from 40 µM), inactives show at the top dose activity change, negative = inhibition, actives largely listed as inhibitors; 70,000 tested, 0.67% active; Cells, anthrax lethal toxin internalization, FRET ratio (460/530); also: % is scaled to controls: 0 for no effect and ±100 for the full control effect; nearly all actives have a fitted effect of over 50% in size
AmpC nodet inh = inhibitors of E. coli AmpC beta-lactamase without detergent; AmpC nitrocefin hydrolysis, absorbance 480 nm, no detergent; Potency, µM (series often up to 28.7 µM), inactives show at the top dose activity change, negative = inhibition; 71,000 tested, 1.8% active; P00811; also: % of control where 0% means no effect
Target sequence (P00811 whole entry, looked up): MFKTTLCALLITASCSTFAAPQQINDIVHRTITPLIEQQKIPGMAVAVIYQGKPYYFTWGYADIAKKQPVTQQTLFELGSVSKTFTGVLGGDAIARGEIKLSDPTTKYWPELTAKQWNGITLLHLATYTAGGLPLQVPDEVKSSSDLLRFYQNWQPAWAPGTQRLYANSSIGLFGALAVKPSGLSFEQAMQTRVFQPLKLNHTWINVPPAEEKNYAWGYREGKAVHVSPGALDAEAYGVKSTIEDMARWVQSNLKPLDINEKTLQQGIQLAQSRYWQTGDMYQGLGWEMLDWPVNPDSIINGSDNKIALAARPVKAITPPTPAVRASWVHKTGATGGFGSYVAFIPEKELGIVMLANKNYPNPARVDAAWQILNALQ
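AmpC, 20 mM phosphate pH 7.0; 15 min cpd preinc, RT; start with nitrocefin (800 uM stock); A480 kinetic read, 20 s intervals, 4 min. No-enzyme wells = negative control.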
Prx2 Sm inh = blocks S. mansoni peroxiredoxin 2 enzymatic activity | S. mansoni Prx2 activity coupled to TGR/GSH (TGR is thioredoxin glutathione reductase), NADPH fluorescence loss, qHTS | 65,000 tested, 0.07% active | Potency, µM
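Coupled assay in which S. mansoni TGR passes NADPH reducing equivalents via glutathione to Prx2, which reduces H2O2. Compounds were preincubated 15 min at room temperature with 25 nM TGR/50 nM Prx2 mix. Kinetic NADPH fluorescence loss (ex 365/em 450 nm) was monitored.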
AmpC det inh = AmpC beta-lactamase inhibition, detergent assay; purified AmpC, nitrocefin hydrolysis with detergent; Potency, µM (doses to about 28.7 µM), inactives show at the top dose activity change, negative = inhibition; 71,000 tested, 0.09% active; AID 584; active = well fitted curve in the direction sought with a large enough effect; inconclusive = small, poorly fitted or top-dose-only effect; also: % is scaled to controls: 0 for no effect and ±100 for the full control effect
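E. coli AmpC (5.3 nM) in 20 mM phosphate pH 7.0 with 0.01% Triton X-100, preincubated 15 min RT with compound; nitrocefin (2 uL of 800 uM stock) hydrolysis followed by 480 nm absorbance every 20 s over 4 min.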
* hit, by the source's call; ? = inconclusive; . = not tested or not shown; ! = not confirmed by another sample; [ ] = remark or other dose. Shown are actives, neighbours in structure and some others; about 2.4% of the full set was active somewhere. Unless noted, calls follow the shape of the full dose curve. Potency is read from the fitted curve at half-maximal effect.

SMILES | LT uptake inh | AmpC nodet inh | Prx2 Sm inh | AmpC det inh
O=C(Cc1cccs1)Nc1nnc(CCc2ccccc2)s1 | -2.7% | -23.1% | >57 | -3.4%
CCOc1ccc(OCC)c(NC(=O)C2COc3ccccc3O2)c1 (stereo unspecified) | 2.8% | 3.7% | >57 | -0.1%
O=C(O)NCC1CCCCC1 (tested in a mixture with another compound) | ? | 3.9%[5.75 µM] | >57 | -2.0%[5.75 µM]
O=c1c(-c2nc3ccccc3o2)c2oc3ccccc3n2c2ccccc12 | 12.6µM* | 47.5% | >57 | -5.3%
CCCS(=O)(=O)c1nnnn1-c1cccc(OC)c1 | 3.16µM* | -8.5% | >57 | -7.0%
CCOc1ccc(CN2C(=O)CCC2(C)C(=O)NCc2cccnc2)cc1 (stereo unspecified) | -10.1% | 20.6% | >57 | 12.0%
O=C(O)Cn1c(=O)oc2cc(S(=O)(=O)NC3CCCCC3)ccc21 | -3.0% | 2.51µM*[single pt active] | >57 | 11.1%
NC(N)=Nc1ccc2[nH]c3c(c2c1)C[C@]1(O)[C@@H]2Cc4ccc(O)c5c4[C@]1(CCN2CC1CC1)[C@H]3O5 | 3.3% | -4.1% | >57 | -2.8%
Cc1cccc(C2CC(c3ccccc3)Nc3ncnn32)c1 (stereo unspecified) | -1.5% | 3.98µM*[single pt active] | >57 | 15.2%
CN(Cc1ccco1)C(=O)C(Cc1ccccc1)NS(=O)(=O)c1ccc2c(c1)CCC(=O)N2 (stereo unspecified) | 2.3% | 3.98µM*[single pt active] | >57 | 16.8%
O=C(CSc1nnc(Cc2cc(=O)[nH]c(=O)[nH]2)n1-c1ccc(Cl)cc1)NCC1CCCO1 (stereo unspecified) | 3.8% | 7.0% | >57 | -1.7%
O=C(Nc1ccc2c(c1)OCCO2)c1ccco1 | 10µM* | 3.1% | >57 | 8.8%
CCCCN(CC)CCNc1c(N2CCN(C(=O)OCC)CC2)c(=O)c1=O | 5.3% | -5.9% | >57 | -6.1%
CCCC(c1cc(C(C)(C)C)c(O)cc1C)c1cc(C(C)(C)C)c(O)cc1C | ? | 3.98µM*[single pt active] | >57 | -2.2%[5.75 µM]
CN(C)c1oc(-c2ccccc2Cl)nc1S(=O)(=O)c1ccccc1 | -22.1% | 3.98µM*[single pt active] | >57 | 10.6%
CC1CCN(S(=O)(=O)c2ccc3c(c2)oc(=O)n3CC(=O)N2c3ccccc3CC2C)CC1 (stereo unspecified) | ? | 16.9% | >57 | 3.4%
O=C(CSc1nnc(Cc2cc(=O)[nH]c(=O)[nH]2)n1-c1ccc(F)cc1)N1CCCCC1 | -5.5% | 3.98µM*[single pt active] | >57 | 9.1%
O=C(CN1CCN(c2ccccc2)CC1)Nc1nnc(-c2ccccc2)s1 | -1.0% | -8.5% | >57 | -2.2%
CNCCCC1c2ccccc2C=Cc2ccccc21 | 4.3%[3.58 µM] | 1.2%[12.8 µM] | >57 | -1.2%[12.8 µM]
CCCC[C@H]1C[C@@H]1[C@@H]1N(C(C)=O)[C@H](c2cccc(OC)c2)CC12CC2 | -8.9% | 104.1% | >57 | -2.0%
COC(=O)C(C)Sc1nnc(Cc2cc(=O)[nH]c(=O)[nH]2)n1-c1cccc(OC)c1 (stereo unspecified) | 0.2% | 3.98µM*[single pt active] | >57 | 13.0%
Cc1csc(NC(=O)C2CCCN(S(=O)(=O)c3cccnc3)C2)n1 (stereo unspecified) | -1.5% | 3.16µM*[single pt active] | >57 | 13.6%
Cc1onc(-c2c(F)cccc2Cl)c1C(=O)NCc1cccs1 | 10.7% | -3.1% | >57 | -1.7%
COc1ccc(NC(=O)c2ccc(-c3ccc(-c4noc(C)n4)cc3C)cc2)cc1OCCN(C)C | 15.8µM* | 161.0% | >57 | -1.4%
CCOC(=O)C1CCCN(c2c(Nc3ccc(C)c(C)c3)c(=O)c2=O)C1 (stereo unspecified) | ? | 3.16µM*[single pt active] | >57 | 13.0%
SMILES | LT uptake inh | AmpC nodet inh | Prx2 Sm inh | AmpC det inh
CC(C)CC(=O)Nc1c2c(nn1-c1ccc(F)cc1)CSC2 | 1.5% | 3.98µM*[single pt active] | >57 | 13.3%
CN(C)c1ncc2nc(-c3ccc(Cl)cc3)c(=O)n(C[C@H]3CCCO3)c2n1 | ? | -9.7% | >57 | -0.8%
CCN(CC)CCCNC(=O)CC1Oc2ccc(C)cc2NC1=O (stereo unspecified) | 5.2% | 3.98µM*[single pt active] | >57 | 12.8%
O=C(CCCCCN1C(=O)C2C3C=CC(C3)C2C1=O)Nc1nccs1 (stereo unspecified) | 12.0% | 2µM*[single pt active] | >57 | 11.7%
CCCCN(CC)CCCNC(=O)c1cc2cc3ccc(OC)cc3nc2o1 | 12.6µM* | 33.5% | >57 | -2.5%
Cc1ccc(Cn2ccc(NC(=O)c3cc(-c4ccc(Cl)cc4)on3)n2)cc1 | -3.2% | -10.2% | >57 | 9.3%
CCCCCCC[N+](CC)(CC)CCCCc1ccc(Cl)cc1 | -4.1%[3.58 µM] | 65.2%[12.8 µM] | >57 | -5.1%[12.8 µM]
Cc1ccc(S(=O)(=O)CCC(=O)c2ccc(O)cc2O)cc1 | 12.6µM* | 12.6µM* | . | 6.7%
CC1=C(C(=O)OC(C)C)C(c2c[nH]c3ccccc23)n2ncnc2N1 (stereo unspecified) | 4.0% | 3.98µM*[single pt active] | >57 | 12.3%
Cn1c(=O)c2cc(S(=O)(=O)NC(C(=O)NCc3cccnc3)c3ccccc3)ccc2n(C)c1=O (stereo unspecified) | -6.6% | 3.98µM*[single pt active] | >57 | 14.2%
O=C(COC(=O)Cc1ccc(S(=O)(=O)N2CCOCC2)s1)NCc1ccccc1 | -3.1% | 14.3% | >57 | -2.6%
O=C(Nc1nc(-c2ccccn2)cs1)C1COc2ccccc2O1 (stereo unspecified) | ? | 9.7% | >57 | 11.6%
CCCOc1cccc(C(=O)Nc2cccc(NC(=O)c3ccco3)c2)c1 | 5.01µM* | -13.6% | . | 4.4%
CN(Cc1ccco1)c1ccnc(-c2cccc(C#N)c2)n1 | ? | 65.0% | >57 | 9.7%
CCC/C=C(\CCC)C(NC(=O)Oc1ccc(F)cc1)c1ccc(C(=O)OC)cc1 (stereo unspecified) | -7.9% | 13.4% | >57 | 1.9%
COc1ccc(OC)c(NC(=O)c2cc(-c3cc(Cl)ccc3O)n[nH]2)c1 | . | 10µM* | >57 | -1.0%
COc1cccc(NC(=O)c2ccc(CN3CCN(c4ccccc4)CC3)cc2)c1 | 10µM* | 31.7% | >57 | -5.1%
c1ccc2c(CC3NCCN3)cccc2c1 | -1.8%[8 µM] | -1.9%[5.75 µM] | >57 | -3.1%[5.75 µM]
COc1ccc(C)cc1NC(=O)c1cc2c(CO)cnc(C)c2oc1=N | ? | 3.16µM*[single pt active] | >57 | 12.7%
Cc1ccccc1CS(=O)(=O)c1nnc([C@H](CC(C)C)NC(=O)OC(C)(C)C)o1 | ? | 10µM* | >57 | 7.94µM*
CCn1cc(C(=O)N2CC(C)CC(C)C2)c(=O)c2cc(S(=O)(=O)N(C)C)ccc21 (stereo unspecified) | -13.5% | 68.3% | >57 | 6.7%
CN(C)c1nc(N2CCCCC2)nc(N2CCCCC2)n1 | -17.9% | 3.98µM*[single pt active] | >57 | 14.3%
COc1ccc(C2CC(=O)N3CN(c4ccc(C)c(Cl)c4)CSC3=C2C#N)cc1 (stereo unspecified) | -16.3% | 2.51µM*[single pt active] | . | 7.5%
O=C(Cn1c(=O)oc2cc(S(=O)(=O)N3CCCCCC3)ccc21)NC1CCCCCCC1 | -8.3% | 3.98µM*[single pt active] | >57 | 9.3%
CCn1cc(C(=O)NCc2ccc3c(c2)OCO3)c(=O)c2cc(S(=O)(=O)N3CCOCC3)ccc21 | ? | 99.8% | >57 | -1.2%
CC1=C(C(=O)OC(C)C)C(c2cccnc2)n2ncnc2N1 (stereo unspecified) | 26.0% | 3.98µM*[single pt active] | >57 | 8.3%
